# Data reported in the supplement of paper PMC8728848.
# The entries come from a sample that favours the strongest signals as a whole.
# B1: Cohesin-mDC-ASGPR (Macaca mulatta) (protein)
# chain: LDITSHHHHHHDDLDAVRIKVDTVNAKPGDTVRIPVRFSGIPSKGIANCDFVYSYDPNVLEIIEIEPGDIIVDPNPDKSFDTAVYPDRKIIVFLFAEDSGTGAYAITKDGVFATIVAKVKEGAPNGLSVIKFVEVGGFANNDLVEQKTQFFDGGVNVGDTTEPATPTTPVTTPTTTDDLDAASSQNSKFQRDLVTLRTDFSNFTSNTVAEIQALTSQGSSVEEMIASLKAEVEVIKQEQQAVHSEMLLRVQRLMQDLNKLTCQVATLKNNASTERTCCPVNWVEHQDSCYWFSRSGMPWAEAEKHCQLENAHLVVINSREEQNFVQEHLSFAYTWMGLSDREGAWKWVDGTDYETGFQNWKPGQPDDWQGHGLGGGEDCAHFHPDGRWNDDVCQRPYYWVCEAGLTQASQESH
# Legend:
# Assay in all cases: glycan array binding signal (z-score within array); higher = stronger binding
# Details in all cases: glycan notation: IUPAC condensed, linker removed
# Man(a1-3)[Man(a1-6)]Man = biological target: Man(a1-3)[Man(a1-6)]Man
# How it was run: (§1)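 The Consortium for Functional Glycomics database supplied 3228 glycan arrays, of which those lacking an available protein sequence were dropped. The binding signal, a within-array Z-score, was averaged across arrays of the same protein sequence and across linkers. Negative scores can be read as non-binding.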
# [1] = biological target: Neu5Ac(a2-3)Gal(b1-3)GlcNAc(b1-2)Man
# How it was run: as §1
# [2] = biological target: Neu5Ac(a2-3)Gal(b1-3)GlcNAc(b1-6)GalNAc
# How it was run: as §1
# [3] = biological target: Neu5Ac(a2-3)Gal(b1-4)GlcNAc(b1-3)Gal(b1-4)GlcNAc(b1-3)Gal(b1-4)GlcNAc(b1-2)Man(a1-3)[Neu5Ac(a2-3)Gal(b1-4)GlcNAc(b1-3)Gal(b1-4)GlcNAc(b1-3)Gal(b1-4)GlcNAc(b1-2)Man(a1-6)]GalNAc
# How it was run: as §1
# [4] = biological target: Neu5Ac(a2-3)Gal(b1-4)GlcNAc(b1-3)Gal(b1-4)GlcNAc(b1-3)GalNAc
# How it was run: as §1
# [5] = biological target: Neu5Ac(a2-3)Gal(b1-4)GlcNAc(b1-3)GalNAc
# How it was run: as §1
# [6] = biological target: Neu5Ac(a2-3)Gal(b1-4)GlcNAc(b1-6)GalNAc
# How it was run: as §1
# [7] = biological target: Neu5Ac(a2-6)Gal(b1-4)GlcNAc(b1-2)[Neu5Ac(a2-6)Gal(b1-4)GlcNAc(b1-4)]Man(a1-3)[GlcNAc(b1-4)][Neu5Ac(a2-6)Gal(b1-4)GlcNAc(b1-2)[Neu5Ac(a2-6)Gal(b1-4)GlcNAc(b1-6)]Man(a1-6)]Man(b1-4)GlcNAc(b1-4)GlcNAc
# How it was run: as §1
# [8] = biological target: Neu5Ac(a2-6)Gal(b1-4)GlcNAc(b1-3)GalNAc
# How it was run: as §1
# [9] = biological target: Neu5Ac(a2-6)Gal(b1-4)GlcNAc(b1-6)[Gal(b1-3)GlcNAc(b1-3)]Gal(b1-4)Glc
# How it was run: as §1
# Neu5Ac(a2-6)GalNAc = biological target: Neu5Ac(a2-6)GalNAc
# How it was run: as §1
# [10] = biological target: Neu5Ac(a2-6)GalNAc(b1-4)GlcNAc6S
# How it was run: as §1
# [11] = biological target: Neu5Ac(a2-8)Neu5Ac(a2-3)[Gal(b1-3)GalNAc(b1-4)]Gal(b1-4)Glc
# How it was run: as §1
# [12] = biological target: Neu5Gc(a2-3)Gal(b1-4)GlcNAc
# How it was run: as §1
# [13] = biological target: Neu5Gc(b2-6)Gal(b1-4)GlcNAc
# How it was run: as §1
binder,measurement,setting,value
B1,glycan array binding signal (z-score),Man(a1-3)[Man(a1-6)]Man,-0.397
same,glycan array binding signal (z-score),[1],-0.342
same,glycan array binding signal (z-score),[2],3.56
same,glycan array binding signal (z-score),[3],-0.248
same,glycan array binding signal (z-score),[4],-0.413
same,glycan array binding signal (z-score),[5],-0.418
same,glycan array binding signal (z-score),[6],3.67
same,glycan array binding signal (z-score),[7],-0.401
same,glycan array binding signal (z-score),[8],2.03
same,glycan array binding signal (z-score),[9],-0.418
same,glycan array binding signal (z-score),Neu5Ac(a2-6)GalNAc,3.61
same,glycan array binding signal (z-score),[10],2.56
same,glycan array binding signal (z-score),[11],3.49
same,glycan array binding signal (z-score),[12],-0.399
same,glycan array binding signal (z-score),[13],-0.424
